Our source for the binding signal values is PMC4081100, “A DNA-binding-site landscape and regulatory network analysis for NAC transcription factors in Arabidopsis thaliana”.

Assay in all cases: universal protein binding microarray (PBM); transcription factors of Arabidopsis thaliana; high values mean tight binding
Experiment [1] concerns the target T1, GST-ANAC019 NAC domain (Arabidopsis thaliana, UniProt Q9C932 14-162).
T1 sequence: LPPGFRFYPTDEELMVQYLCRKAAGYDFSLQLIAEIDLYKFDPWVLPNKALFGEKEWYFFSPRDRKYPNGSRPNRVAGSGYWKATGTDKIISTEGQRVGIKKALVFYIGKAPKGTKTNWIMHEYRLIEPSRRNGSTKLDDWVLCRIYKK
To be noted: protein: recombinant; tags: GST; chain copies: 2; dsDNA, one strand shown. The gist of the method: (§1)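 GST-tagged proteins (NAC-domain, full-length or DNA-binding-domain) were induced in cells, with zinc acetate supplied for zinc-finger proteins, then purified on glutathione–Sepharose 4B. Each was tested in duplicate at 200 to 500 nM final on custom all-10-mer Agilent 4 × 180K arrays rendered double-stranded by primer extension. The binding value is the normalised enrichment score (E-score) across gapped and ungapped 8-mers.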

The target of experiment [2] is T2, GST-ANAC092(1-285) full length (Arabidopsis thaliana, UniProt Q9FKA0 1-285).
T2 sequence: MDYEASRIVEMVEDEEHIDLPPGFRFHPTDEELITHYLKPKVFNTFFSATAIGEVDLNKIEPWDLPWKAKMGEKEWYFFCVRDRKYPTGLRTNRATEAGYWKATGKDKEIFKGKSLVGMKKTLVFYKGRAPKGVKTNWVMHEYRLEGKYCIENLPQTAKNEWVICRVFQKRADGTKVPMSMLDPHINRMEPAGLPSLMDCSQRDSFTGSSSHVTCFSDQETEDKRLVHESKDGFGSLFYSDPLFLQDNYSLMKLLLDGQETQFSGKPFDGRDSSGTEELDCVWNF
The settings on record: protein: recombinant; tags: GST; chain copies: 2; dsDNA, one strand shown. In short, it runs like this:
as §1

Experiment [3] deals with T3, GST-NAP(1-166) (Arabidopsis thaliana, UniProt O49255 1-166).
T3 sequence: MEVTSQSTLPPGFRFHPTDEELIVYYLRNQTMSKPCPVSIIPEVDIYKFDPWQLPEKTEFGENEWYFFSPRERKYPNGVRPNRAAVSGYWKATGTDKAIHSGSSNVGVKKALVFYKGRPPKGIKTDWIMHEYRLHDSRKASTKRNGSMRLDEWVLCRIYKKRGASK
The settings on record: protein: recombinant; tags: GST; chain copies: 2; dsDNA, one strand shown. In short, it runs like this:
as §1

In experiment [4] the target is T4, GST-SND1(1-203) (Arabidopsis thaliana, UniProt Q9LPI7 1-203).
T4 sequence: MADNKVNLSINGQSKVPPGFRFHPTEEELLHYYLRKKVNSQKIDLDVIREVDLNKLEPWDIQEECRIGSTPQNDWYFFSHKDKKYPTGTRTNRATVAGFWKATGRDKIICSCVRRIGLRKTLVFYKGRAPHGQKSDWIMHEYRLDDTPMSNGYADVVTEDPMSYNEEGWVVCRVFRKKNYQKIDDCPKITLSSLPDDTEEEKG
To be noted: protein: recombinant; tags: GST; chain copies: 2; dsDNA, one strand shown. The gist of the method:
as §1

In experiment [5] the target is T5, GST-VND3 NAC domain (Arabidopsis thaliana, UniProt Q9FH59 12-162).
T5 sequence: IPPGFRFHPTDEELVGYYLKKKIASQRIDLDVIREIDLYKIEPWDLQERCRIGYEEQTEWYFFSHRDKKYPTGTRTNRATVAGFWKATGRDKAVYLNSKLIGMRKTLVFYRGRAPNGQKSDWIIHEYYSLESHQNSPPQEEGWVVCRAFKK
The settings on record: protein: recombinant; tags: GST; chain copies: 2; dsDNA, one strand shown. In short, it runs like this: as §1

Experiment [6] addresses GST-WRKY1(266-371) (Arabidopsis thaliana, UniProt Q9SI37 266-371). To be noted: protein: recombinant; tags: GST; dsDNA, one strand shown. The gist of the method: as §1
Experiment [7] addresses T6, GST-ANAC092(1-176) (Arabidopsis thaliana, UniProt Q9FKA0 1-176).
T6 sequence: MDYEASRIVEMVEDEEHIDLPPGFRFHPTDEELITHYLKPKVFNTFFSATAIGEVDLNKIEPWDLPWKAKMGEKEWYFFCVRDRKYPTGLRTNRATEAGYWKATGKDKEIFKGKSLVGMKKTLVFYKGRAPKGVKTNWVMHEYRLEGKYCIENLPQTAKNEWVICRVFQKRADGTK
The settings on record: protein: recombinant; tags: GST; chain copies: 2; dsDNA, one strand shown. The gist of the method: as §1

The target in experiment [8] is T7, GST-NST2(1-184) (Arabidopsis thaliana, UniProt Q9M274 1-184).
T7 sequence: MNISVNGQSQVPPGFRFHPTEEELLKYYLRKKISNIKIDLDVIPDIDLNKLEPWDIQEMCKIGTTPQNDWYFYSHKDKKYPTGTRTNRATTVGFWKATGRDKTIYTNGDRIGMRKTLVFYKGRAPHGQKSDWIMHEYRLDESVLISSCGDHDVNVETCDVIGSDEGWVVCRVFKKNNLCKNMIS
The settings on record: protein: recombinant; tags: GST; chain copies: 2; dsDNA, one strand shown. The gist of the method: as §1

The target of experiment [9] is T8, GST-VND7 NAC domain (Arabidopsis thaliana, UniProt Q9C8W9 9-158).
T8 sequence: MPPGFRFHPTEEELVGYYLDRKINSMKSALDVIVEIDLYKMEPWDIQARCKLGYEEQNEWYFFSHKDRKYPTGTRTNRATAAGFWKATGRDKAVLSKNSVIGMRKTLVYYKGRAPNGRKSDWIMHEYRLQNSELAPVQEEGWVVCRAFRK
To be noted: protein: recombinant; tags: GST; chain copies: 2; dsDNA, one strand shown. In short, it runs like this: as §1

Experiment [10] deals with T9, GST-ANAC055(1-171) (Arabidopsis thaliana, UniProt Q9LDY8 1-171).
T9 sequence: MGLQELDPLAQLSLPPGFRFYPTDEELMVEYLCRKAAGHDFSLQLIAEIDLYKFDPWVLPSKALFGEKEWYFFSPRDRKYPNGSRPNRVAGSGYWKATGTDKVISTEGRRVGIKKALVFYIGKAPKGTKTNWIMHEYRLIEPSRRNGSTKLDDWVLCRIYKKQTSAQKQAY
The settings on record: protein: recombinant; tags: GST; chain copies: 2; dsDNA, one strand shown. The gist of the method: as §1

Experiment [11] has as its target T10, GST-ATAF1 NAC domain (Arabidopsis thaliana, UniProt Q39013 7-158).
T10 sequence: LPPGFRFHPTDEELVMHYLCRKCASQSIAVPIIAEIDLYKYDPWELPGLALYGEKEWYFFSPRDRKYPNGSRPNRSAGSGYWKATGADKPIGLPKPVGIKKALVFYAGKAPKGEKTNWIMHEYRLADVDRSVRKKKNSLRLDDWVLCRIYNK
The settings on record: protein: recombinant; tags: GST; chain copies: 2; dsDNA, one strand shown. The gist of the method:
as §1

Experiment [12] concerns the target GST-NTL6(1-168) (Arabidopsis thaliana, UniProt Q9SCK6 1-168). The settings on record: protein: recombinant; tags: GST; chain copies: 2; dsDNA, one strand shown. The gist of the method:
as §1

In experiment [13] the target is T11, GST-NTL8 NAC domain (Arabidopsis thaliana, UniProt Q9XIN7 14-156).
T11 sequence: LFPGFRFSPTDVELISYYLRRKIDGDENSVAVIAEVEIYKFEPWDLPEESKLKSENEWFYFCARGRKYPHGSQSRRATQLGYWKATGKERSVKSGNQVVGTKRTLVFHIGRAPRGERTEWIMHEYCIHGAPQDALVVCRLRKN
To be noted: protein: recombinant; tags: GST; chain copies: 2; dsDNA, one strand shown. The gist of the method: as §1

Chain of GST-NTL6(1-168) (Q9SCK6 1-168): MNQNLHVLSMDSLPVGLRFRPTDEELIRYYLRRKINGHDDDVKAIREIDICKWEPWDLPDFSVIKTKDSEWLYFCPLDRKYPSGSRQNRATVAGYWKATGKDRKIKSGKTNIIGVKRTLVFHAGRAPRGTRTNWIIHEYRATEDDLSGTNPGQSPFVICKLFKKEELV
Chain of GST-WRKY1(266-371) (Q9SI37 266-371): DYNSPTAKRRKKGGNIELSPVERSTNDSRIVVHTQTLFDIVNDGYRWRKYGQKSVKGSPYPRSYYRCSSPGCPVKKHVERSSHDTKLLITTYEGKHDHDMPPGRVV

ACCGTCAA: the binding signal in [1] came to 0.156 E-score; in [2] it was 0.117 E-score; in experiment [3] it was 0.092 E-score; in [4], 0.148 E-score; in [5], 0.126 E-score; in experiment [6], 0.41 E-score.
CACGCGAC: the binding signal in [7] came to 0.421 E-score; in [2] it was 0.462 E-score; in experiment [3], 0.0736 E-score; in experiment [8], 0.161 E-score; in [4], 0.351 E-score; in experiment [9], 0.064 E-score. Also, the binding signal in [6] worked out at 0.11 E-score.
Take GTCAATTA: the binding signal was determined as 0.0852 E-score in experiment [10]; 0.202 E-score in experiment [11]; 0.159 E-score in experiment [2]; 0.147 E-score in experiment [8]; 0.122 E-score in experiment [4]; 0.104 E-score in [5]. In addition, the binding signal in [6] turned out to be 0.42 E-score.
Consider GGCGTGTA, for which the binding signal in experiment [7] was determined as 0.4 E-score; in experiment [1] it was 0.198 E-score; in experiment [10], 0.109 E-score; in [11] it was 0.163 E-score; in experiment [2] it was 0.439 E-score; in [3] it was 0.13 E-score. Moreover, the values for the binding signal in [8], in experiment [4] and in experiment [5] were 0.14 E-score, 0.142 E-score and 0.118 E-score, respectively.
Consider AAGGAATC, for which the binding signal in [7] stood at 0.172 E-score; in [12], 0.42 E-score; in [11], 0.0816 E-score; in [2], 0.251 E-score; in [8] it was 0.0867 E-score; in experiment [13], 0.328 E-score. Also, the binding signal in experiment [4] was 0.292 E-score; in experiment [5] it was 0.0823 E-score.
Turning to GTCAACAA, the binding signal in experiment [12] is 0.0834 E-score; in [10], 0.163 E-score; in [11], 0.191 E-score; in [2], 0.136 E-score; in experiment [3], 0.075 E-score; in experiment [8], 0.101 E-score. Further, the binding signal in [13] turned out to be 0.0573 E-score; in experiment [4] it was 0.177 E-score; in [9], 0.07 E-score; in experiment [6], 0.478 E-score.
As to AAGGTAAG, the binding signal was 0.0968 E-score in experiment [7]; 0.306 E-score in experiment [12]; 0.175 E-score in experiment [1]; 0.11 E-score in experiment [11]; 0.225 E-score in experiment [2]; 0.144 E-score in [8]. Further, the binding signal in experiment [13] turned out to be 0.402 E-score; in [4], 0.2 E-score; in experiment [5] it was 0.113 E-score.
